Data as given in PubChem BioAssay AID1085 (Emory University Molecular Libraries Screening Center, 2008).
Screen size: about 220,000 compounds; about 930 (0.42%) were called active. The entries come from a sample that favours actives as a whole. Unmarked numbers belong to inactive results. No stated cut-off is given here; in the data, active means inhibition above about 50%; inactive means the rest.

What follows are compounds tested against Glycoprotein 42 (Epstein-Barr virus (strain AG876)) (UniProt Q1HVG2) (assay: Epstein-Barr virus gp42 inhibitors, primary screen, biochemical, uHTS, fluorescence polarization (AID 1085)). Details: Fluorescence polarization binding assay, mP read-out; active compounds read high; tested at 21.74 µM.
Sequence of Glycoprotein 42 (Epstein-Barr virus (strain AG876)) (Q1HVG2 whole entry, looked up): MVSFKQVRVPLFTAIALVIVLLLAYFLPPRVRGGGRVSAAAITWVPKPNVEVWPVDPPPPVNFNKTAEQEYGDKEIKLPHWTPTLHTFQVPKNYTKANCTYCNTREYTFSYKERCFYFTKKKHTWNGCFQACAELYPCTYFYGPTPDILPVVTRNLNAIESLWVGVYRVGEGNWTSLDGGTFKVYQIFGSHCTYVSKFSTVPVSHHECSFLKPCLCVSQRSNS

| Compound | inhibition |
| --- | --- |
| CCOc1ccc(N2CC(C(=O)N/N=C/c3sccc3C)CC2=O)cc1 (configuration not stated) | -24% |
| O=S(=O)(c1ccc(F)cc1)N1CCN(C(=S)NC2CCCC2)CC1 | -9.24% |
| COc1cccc(C(=O)Nc2ccc(N3CCCC3)cc2)c1 | -3.03% |
| CCCCCC(=O)Nc1ccc(C(=O)N/N=C/c2ccc([N+](=O)[O-])cc2)cc1 | -19.6% |
| CCN(CC)S(=O)(=O)c1ccc(N2CCOCC2)c(NC(=O)C2COc3ccccc3O2)c1 (configuration not stated) | -2.58% |
| CCO[C@H]1OC(C(=O)N2CCCCCCC2)=C[C@@H](c2ccc(C(F)(F)F)cc2)[C@@H]1CCCO | 116% (active) |
| O=C(NCc1ccccn1)c1ccc2nc(-c3ccco3)c(-c3ccco3)nc2c1 | 33.5% |
| C/C(CC(=O)N1CCN(C=O)CC1)=N\NC(=O)c1ccc(Br)cc1 | 8.36% |
| O=C(COC(=O)CNS(=O)(=O)c1ccccc1)NC12CC3CC(CC(C3)C1)C2 | -4.36% |
| Cn1cc(CN2CCCC(CO)C2)c(-c2ccc(Oc3ccccc3)cc2)n1 (configuration not stated) | -12.6% |
| CN(c1ccccc1)S(=O)(=O)c1cccc(NC(=O)Cc2c(F)cccc2Cl)c1 | 13.1% |
| O=C(COc1ccc(-c2ccccc2)cc1)NN=C1CCCC1 | -13.3% |
| C=CCn1c(CSc2nc3ccccc3s2)nnc1SCC(=O)NCc1ccco1 | 50.6% (active) |
| FC(F)(F)c1ccc(-n2cn[nH]c2=S)cc1 | -0.1% |
| CNc1nc2c(C)cccn2c(=O)c1C=Nc1ccc(OC)cc1 | -10.2% |
| COc1ccc(C2CC(c3ccc(C)cc3)Nc3nc(N)nn32)cc1 (configuration not stated) | -6.12% |
| CCOc1ccc2nc(N3CCCN(C(=O)Nc4ccccc4C)CC3)c(C#N)cc2c1 | 53.8% (active) |
| C/C=C\C=C\C(=O)N1CC2(CC(c3cccc(NC(=O)/C(C)=C\C)c3)=NO2)C[C@H]1C(N)=O (some centres not stated) | -17.9% |
| CCOC(=O)c1c(NC(=O)CNC2CCCc3ccccc32)sc(C(N)=O)c1C (configuration not stated) | -9.07% |
| O=C(CCCCCN1C(=O)c2cccc3cccc(c23)C1=O)NCc1ccco1 | -16.7% |
| O=C(Cc1cccs1)Nc1nnc(C2CC2)s1 | -0.17% |
| O=C(NCCN1C(=O)S/C(=C\c2cccnc2)C1=O)c1ccc(S(=O)(=O)N2CCCC2)cc1 | -22.6% |
| CCOC(=O)c1sc(=S)n(-c2cccc(OC)c2)c1N | -17.2% |
| COc1ccc(OCC(=O)NN2Cc3ccccc3C2=N)cc1 | -18.4% |
| CCNC(=O)CC1C(=O)N(c2ccc(OC)cc2)C(=S)N1CCc1ccncc1 (configuration not stated) | -17.4% |
| CCOC(=O)c1cc2n(c1N)-c1ccccc1C2=O | 157% (active) |
| Cc1ccc(S(=O)(=O)Nc2nc3ccccc3nc2N2CCc3ccccc3C2)cc1 | 8.67% |
